“And” between values parts separate entries of the source, which are not always exact repeats. Equal values may be shown once. The whole screen tested about 5,500 compounds, of which about 2,000 (36%) were called active. Not shown: some 18% with an inconclusive outcome. Rule as the data show it: active = normalized growth mostly below about 0.91 (no sharp cut-off); inconclusive = no clear call, values can overlap the other calls; inactive = mostly above about 0.92. This is one part of the list.
Experiment: chemical genetic growth profiling, strain panel (AID 1159580);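 also: tested at 20 µM; growth read once vehicle control cultures reached saturation at 30 °C; 1 = growth at the plate median or of vehicle wells; lower values mean less growth of the strain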
Details: S. cerevisiae deletion strains, growth OD

Measured: normalized growth

CC1=C(/C=C/C(C)=C/C=C/C(C)=C/CO)C(C)(C)CCC1
inactive: locus YAL013W, strain DEP1, active compounds read low 1 | locus YAL021C, strain ccr4, active compounds read low 1.05 | locus YAL026C, strain drs2, active compounds read low 1.03 | locus YAL030W, strain snc1, active compounds read low 0.995 | locus YBL061C, strain skt5, active compounds read low 1.02 | locus YBR009C, strain hhf1, active compounds read low 0.961 | locus YBR021W, strain FUR4, active compounds read low 1.01 | locus YBR023C, strain chs3, active compounds read low 1.01 | locus YBR171W, strain sec66, active compounds read low 1.01 | locus YBR229C, strain ROT2, active compounds read low 0.969 | locus YBR231C, strain swc5, active compounds read low 0.983 | locus YBR279W, strain paf1, active compounds read low 1 | locus YCL011C, strain gbp2, active compounds read low 1.04 | locus YCL016C, strain dcc1, active compounds read low 1.04 | locus YCL029C, strain bik1, active compounds read low 1 | locus YCL061C, strain MRC1, active compounds read low 1.01 | locus YCL069W, strain vba3, active compounds read low 1.01 | locus YCR088W, strain abp1, active compounds read low 1.03 | locus YDL005C, strain med2, active compounds read low 1.02 | locus YDL035C, strain GPR1, active compounds read low 0.982 | locus YDL040C, strain nat1, active compounds read low 0.998 | locus YDL074C, strain BRE1, active compounds read low 0.938 | locus YDL101C, strain DUN1, active compounds read low 0.977 | locus YDL134C, strain PPH21, active compounds read low 1.02 | locus YDL185W, strain tfp1, active compounds read low 0.997 | locus YDL192W, strain arf1, active compounds read low 1 | locus YDR001C, strain nth1, active compounds read low 1.01 | locus YDR069C, strain doa4, active compounds read low 1.04 | locus YDR101C, strain arx1, active compounds read low 0.993 | locus YDR137W, strain rgp1, active compounds read low 1.03 | locus YDR150W, strain NUM1, active compounds read low 1 | locus YDR159W, strain sac3, active compounds read low 0.968 | locus YDR162C, strain NBP2, active compounds read low 0.993 | locus YDR195W, strain ref2 0.988 | locus YDR297W, strain sur2, active compounds read low 1 | locus YDR318W, strain mcm21, active compounds read low 1 | locus YDR334W, strain swr1, active compounds read low 1.02 | locus YDR335W, strain msn5, active compounds read low 1.02 | locus YDR388W, active compounds read low 1 | locus YDR392W, strain spt3, active compounds read low 0.965 | locus YDR502C, strain sam2, active compounds read low 1 | locus YEL003W, strain gim4, active compounds read low 1 | locus YEL037C, strain rad23, active compounds read low 1 | locus YEL061C, strain CIN8 (second series), active compounds read low 1.01 | locus YEL061C, strain CIN8, active compounds read low 0.992 | locus YER015W, strain faa2, active compounds read low 1.01 | locus YER016W, strain bim1, active compounds read low 1.06 | locus YER110C, active compounds read low 0.999 | locus YER111C, strain swi4, active compounds read low 1 | locus YER155C, strain BEM2 (second series), active compounds read low 1.07 | locus YER155C, strain BEM2, active compounds read low 1.01 | locus YER167W, strain BCK2, active compounds read low 1 | locus YFR010W, strain ubp6, active compounds read low 0.988 | locus YGL078C, strain dbp3, active compounds read low 1.01 | locus YGL086W, strain mad1, active compounds read low 0.983 | locus YGL167C, strain pmr1, active compounds read low 1.01 | locus YGL173C, strain kem1, active compounds read low 0.971 | locus YGL227W, strain vid30, active compounds read low 1 | locus YGL240W, strain doc1, active compounds read low 1.01 | locus YGL248W, strain PDE1, active compounds read low 0.965 | locus YGL253W, strain hxk2, active compounds read low 0.993 | locus YGR078C, strain PAC10, active compounds read low 0.967 | locus YGR135W, strain pre9, active compounds read low 1 | locus YGR252W, strain gcn5, active compounds read low 0.985 | locus YHR013C, strain ard1, active compounds read low 1.04 | locus YHR027C, strain rpn1, active compounds read low 1.01 | locus YHR030C, strain SLT2, active compounds read low 1.01 and 0.999 | locus YHR079C, strain IRE1 (second series), active compounds read low 1.01 | locus YHR079C, strain IRE1, active compounds read low 1.04 | locus YHR094C, strain hxt1, active compounds read low 1.01 | locus YHR129C, strain ARP1, active compounds read low 1.01 | locus YHR142W, strain chs7, active compounds read low 1 | locus YHR200W, strain rpn10, active compounds read low 1 | locus YIL066C, strain RNR3, active compounds read low 0.964 | locus YIL073C, strain SPO22, active compounds read low 1.01 | locus YIL125W, strain kgd1, active compounds read low 0.995 | locus YIR030C, strain dcg1, active compounds read low 0.998 | locus YJL092W, strain hpr5, active compounds read low 1 | locus YJL095W, strain BCK1 (second series), active compounds read low 1 | locus YJL095W, strain BCK1, active compounds read low 0.924 and 1.01 | locus YJL115W, strain asf1, active compounds read low 1.01 | locus YJL129C, strain trk1, active compounds read low 0.985 | locus YJL134W, strain LCB3, active compounds read low 1.01 | locus YJL154C, strain vps35, active compounds read low 1.02 | locus YJL164C, strain tpk1, active compounds read low 0.993 | locus YJL166W, strain qcr8, active compounds read low 0.967 | locus YJL168C, strain set2, active compounds read low 0.997 | locus YJL187C, strain SWE1 (second series), active compounds read low 0.96
